Measurements reported in PubChem BioAssay AID602474 (National Center for Advancing Translational Sciences (NCATS), 2012).
Results filed as inconclusive are left out. A number with no mark means an inactive call. Active and inactive are the calls of the source. Calls follow the shape of the dose curve; as a rule, active = well fitted inhibition curve with a large enough effect; inconclusive = small, poorly fitted or top-dose-only effect; inactive = no such curve, though single readings can be large or run the other way.

molecular target: Luciferin 4-monooxygenase (Photinus pyralis) (UniProt P08659); experiment: FLuc inhibitory activity for the follow-up compounds in a biochemical assay with a commercial detection reagent - BriteliteTM Plus (PerkinElmer); conditions: purified FLuc, Britelite Plus luminescence; series mostly up to 38.3 µM; activity change, negative = inhibition: at the top concentration
Text: NCGC Assay Overview: Firefly (Photinus pyralis) luciferase is one of the most commonly used transcriptional reporters. It is considered one of the more dynamically responsive reporters - that is, responsive to changes in reporter transcription - as it requires no post-translational modifications and is enzymatically active directly after protein synthesis (Wood, 1998). With no endogenous expression in mammalian cells and without the requirement of external excitation, it offers very little background signal, thus generally providing excellent signal to background for most assays. Previous profiling work to determine the prevalence of compounds that affect FLuc enzymatic activity (PubChem AID 411) identified that ~3% of the MLSMR library (then at ~72K) inhibited FLuc (Auld et al., 2008). […] Of the compounds identified in this profile that inhibited FLuc, 151 compounds were selected for further analysis, in an effort to better understand their mode of inhibiting FLuc. The assay described here was to determine the activity of the compounds in a FLuc assay that used a commercial formulation of detection reagent (BriteliteTM Plus; PerkinElmer).
NCGC Assay Protocol Summary: Reagents: Britelite Plus detection reagent; 50mM Tris acetate, pH 7.5; 10nM P. pyralis luciferase (Sigma #L9506) Control compounds used were two known firefly luciferase inhibitors (3-(5-(3-chlorophenyl)-1,2,4-oxadiazol-3-yl)benzoic acid and 5-(2-fluorophenyl)-3-phenyl-1,2,4-oxadiazole), and DMSO. Assay Summary: Three microliters of buffer containing firefly luciferase (final concentrations: 50mM Tris acetate, 10nM P. pyralis luciferase) are dispensed into each well of a Greiner white, solid-bottom 1536-well format plate using a flying reagent dispenser (FRD). These assay plates were then treated with 23nL of compound or DMSO using a Kalypsys pin tool, which allows for delivery of a 12-point intraplate titration of each compound to the assay plate (quantitative HTS), with final compound concentrations ranging from approximately ~38uM to 0.2nM. Three microliters of 2X Britelite Plus detection reagent was then delivered by FRD to each well. Luciferase activity was then measured using a ViewLux CCD imager (PerkinElmer), with an average exposure time of 2-30 seconds (2X binning, medium/high gain).

Sequence of Luciferin 4-monooxygenase (Photinus pyralis) (P08659 whole entry, looked up): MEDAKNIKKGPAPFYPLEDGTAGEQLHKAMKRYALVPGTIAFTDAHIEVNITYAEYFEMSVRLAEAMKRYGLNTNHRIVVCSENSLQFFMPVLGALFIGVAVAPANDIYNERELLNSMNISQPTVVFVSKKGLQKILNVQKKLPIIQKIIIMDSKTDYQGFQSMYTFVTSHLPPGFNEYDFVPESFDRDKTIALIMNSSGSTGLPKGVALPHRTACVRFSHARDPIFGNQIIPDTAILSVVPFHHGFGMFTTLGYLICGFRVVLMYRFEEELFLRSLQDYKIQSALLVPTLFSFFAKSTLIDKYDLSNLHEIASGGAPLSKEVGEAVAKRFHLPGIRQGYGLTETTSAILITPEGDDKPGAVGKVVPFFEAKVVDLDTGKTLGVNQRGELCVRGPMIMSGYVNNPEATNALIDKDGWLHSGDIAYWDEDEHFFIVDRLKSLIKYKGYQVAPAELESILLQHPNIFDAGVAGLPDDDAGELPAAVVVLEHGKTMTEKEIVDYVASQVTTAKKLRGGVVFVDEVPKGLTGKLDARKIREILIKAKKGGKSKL

SMILES	activity change, negative = inhibition [%]	Potency
CCOC(=O)N1CCN(CC(=O)Nc2nc3ccc(OC)cc3s2)CC1	4.35	
COc1ccc2nc(NC(=O)C3CCN(S(=O)(=O)c4cccnc4)CC3)sc2c1	37.8	
O=C(Nc1ccccc1C(=O)O)c1ccccc1	-22.6	
Cc1ccc(C(=O)Nc2cccc(C(=O)O)c2)cc1S(=O)(=O)N1CCCC1		2.25 µM (active)
COc1ccc2nc(NC(=O)c3cccs3)sc2c1	-16.2	
O=C(O)c1cccc(NC(=O)c2cccc(S(=O)(=O)Nc3cccc(F)c3)c2)c1	-35.2	
CCOc1ccc2nc(NC(=O)c3ccccc3)sc2c1		2.52 µM (active)
O=C(O)c1cccc(NC(=O)c2ccc(S(=O)(=O)c3ccccc3)cc2)c1	-14.5	
CCOc1ccc2nc(NC(=O)c3cc([N+](=O)[O-])ccc3N3CCOCC3)sc2c1	-22.5	
O=C(O)c1cccc(NC(=O)c2cccc(NC(=O)C3CCCO3)c2)c1 (stereo not given)		11.3 µM (active)
O=C(Cc1ccc(Cl)cc1)Nc1cccc(C(=O)Nc2ccccc2C(=O)O)c1	17.1	
CC(C)(C)C(=O)Nc1ccc(-c2nc3ccccc3s2)cc1		0.0179 µM (active)
O=C(Nc1ccccc1C(=O)O)c1cc(S(=O)(=O)NCc2ccccc2)ccc1Cl	-4.67	
CCOc1ccc2nc(NC(=O)Cc3cccs3)sc2c1	-11.8	
COc1ccccc1C(=O)Nc1ccc(C(=O)Nc2ccccc2C(=O)O)cc1	14.6	
Cc1c(C)c2ccc(OCC(=O)Nc3ccccn3)c(C)c2oc1=O		0.04 µM (active)
COc1cc(OC)cc(C(=O)Nc2ccc(-c3nc4ccccc4s3)c(C)c2)c1		0.113 µM (active)
Cc1ccccc1C(=O)Nc1cccc(C(=O)Nc2ccccc2C(=O)O)c1	0.207	

SMILES	activity change, negative = inhibition [%]	Potency
Cc1ccc(S(=O)(=O)N2CCN(C(=O)c3ccccc3-c3nc4ccccc4s3)CC2)c(C)c1	14.2	
Cc1ccc2nc(-c3ccc(N)cc3)sc2c1		0.895 µM (active)
COc1ccccc1C(=O)Nc1ccc(C(=O)O)cc1	4.95	
Cc1ccc(C(=O)Nc2cccc(C(=O)O)c2)cc1S(=O)(=O)N1CCOCC1		11.3 µM (active)
Cc1ccc2sc(-c3ccc(NC(=O)c4cc(-n5cnnc5)ccc4Cl)cc3)nc2c1	1.78	
O=C(O)c1cccc(NC(=O)c2ccccc2NC(=O)c2ccco2)c1	-7.53	
CCOc1ccc(C(=O)Nc2cccc(C(=O)O)c2)cc1Cl		7.11 µM (active)
O=C(Nc1ccc(Cl)cc1-c1nc2ccccc2s1)c1ccco1	4.66	
CC(=O)Nc1cccc(-c2nc3ccccc3s2)c1C	-17.2	
CC(C)(C)NC(=O)c1ccccc1-c1nc2ccccc2s1	-6.17	
COc1ccc2nc(NC(=O)C3CCN(S(=O)(=O)c4cccs4)CC3)sc2c1	-1.3	
Cc1cccc(NS(=O)(=O)c2cccc(C(=O)Nc3cccc(C(=O)O)c3)c2)c1	11.1	
O=C(Nc1ccccc1C(=O)O)c1cccc(C(=O)Nc2ccccc2C(=O)O)c1	-11.6	
Cc1ccc(C(=O)O/N=C(\N)c2ccccn2)cc1		0.0283 µM (active)
Nc1ccc(C(=O)Nc2ccccc2C(=O)O)cc1		11.3 µM (active)
O=C(O)c1ccc(NC(=O)c2ccccc2NC(=O)c2ccccc2Br)cc1	-11.6	
CCc1noc(C)c1C(=O)Nc1nc2ccc(OC)cc2s1		0.0504 µM (active)
